From the supplement of paper PMC6089552
Among all 3,200 compounds or so, about 300 (9.4%) showed activity. What follows is part of a selection rich in actives, with near analogues and random picks from the rest.

Test system: A673/TR/shEF
Experiment: cell viability (LOESS-normalised, relative to median of negative controls) (log2 ratio); higher = more viable cells (less compound effect), active = hit call of the paper (over 3 MAD below the median)
Settings: treatment time: 72 h
Outline: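 A673/TR/shEF Ewing sarcoma cells (1,500 per well, 384-well plates) were grown with or without doxycycline to induce EWS-FLI1 shRNA knockdown, starting 24 h before compounds. Library compounds at two or more concentrations, with DMSO controls, were added for three days. Cell viability was read by CellTiter-Glo luminescence on an Envision reader, then LOESS-corrected per plate, divided by the median of negative controls and log2-transformed. Hits were wells at least three median absolute deviations from the median of all screened wells.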

[1] = 0.25 µM, library screen: screen1, EWS-FLI1 expression: high (no doxycycline)
[2] = 0.25 µM, library screen: screen1, EWS-FLI1 expression: low (doxycycline-induced shRNA knockdown)
[3] = 2.5 µM, library screen: screen1, EWS-FLI1 expression: high (no doxycycline)
[4] = 2.5 µM, library screen: screen1, EWS-FLI1 expression: low (doxycycline-induced shRNA knockdown)
[5] = 0.25 µM, library screen: screen2, EWS-FLI1 expression: high (no doxycycline)
[6] = 0.25 µM, library screen: screen2, EWS-FLI1 expression: low (doxycycline-induced shRNA knockdown)
[7] = 2.5 µM, library screen: screen2, EWS-FLI1 expression: high (no doxycycline)
[8] = 2.5 µM, library screen: screen2, EWS-FLI1 expression: low (doxycycline-induced shRNA knockdown)
[9] = 0.103 µM, library screen: screen3, EWS-FLI1 expression: high (no doxycycline)
[10] = 0.103 µM, library screen: screen3, EWS-FLI1 expression: low (doxycycline-induced shRNA knockdown)
[11] = 0.308 µM, library screen: screen3, EWS-FLI1 expression: high (no doxycycline)
[12] = 0.308 µM, library screen: screen3, EWS-FLI1 expression: low (doxycycline-induced shRNA knockdown)
[13] = 0.926 µM, library screen: screen3, EWS-FLI1 expression: high (no doxycycline)
[14] = 0.926 µM, library screen: screen3, EWS-FLI1 expression: low (doxycycline-induced shRNA knockdown)
[15] = 2.8 µM, library screen: screen3, EWS-FLI1 expression: high (no doxycycline)
[16] = 2.8 µM, library screen: screen3, EWS-FLI1 expression: low (doxycycline-induced shRNA knockdown)
[17] = 8.3 µM, library screen: screen3, EWS-FLI1 expression: high (no doxycycline)
[18] = 8.3 µM, library screen: screen3, EWS-FLI1 expression: low (doxycycline-induced shRNA knockdown)
[19] = 25 µM, library screen: screen3, EWS-FLI1 expression: high (no doxycycline)
[20] = 25 µM, library screen: screen3, EWS-FLI1 expression: low (doxycycline-induced shRNA knockdown)
[21] = 0.025 µM, library screen: screen1, EWS-FLI1 expression: high (no doxycycline)
[22] = 0.025 µM, library screen: screen1, EWS-FLI1 expression: low (doxycycline-induced shRNA knockdown)
[23] = 25 µM, library screen: screen1, EWS-FLI1 expression: high (no doxycycline)
[24] = 25 µM, library screen: screen1, EWS-FLI1 expression: low (doxycycline-induced shRNA knockdown)

Measured: cell viability (log2)

C=C1CC/C=C(/C)CC[C@@H]2[C@@H]1CC2(C)C
inactive: [1] 0.102 | [2] 0.0257 | [3] 0.165 | [4] 0.118

CC1(C)CC[C@]2(C(=O)O)[C@H](O)C[C@]3(C)C(=CC[C@@H]4[C@@]5(C)CC[C@H](O)C(C)(C)[C@@H]5CC[C@]43C)[C@@H]2C1
inactive: [1] 0.0739 | [2] 0.0342 | [3] 0.0945 | [4] 0.121

CC1(C)C(=O)CCC2(C)C1CC(O)C1(C)C2CCC2(C)C(c3ccoc3)OC(=O)C3OC321 (stereo not drawn)
inactive: [1] 0.0271 | [2] -0.0613 | [3] 0.1 | [4] -0.017

NC(N)=NCCSSCCN=C(N)N
inactive: [5] 0.208 | [6] 0.0937 | [7] 0.0577 | [8] 0.063

O=c1cccc2ccc(O)c(O)c2c1O
inactive: [1] 0.0319 | [2] -0.0442 | [3] 0.142 | [4] -0.0155

COc1cc(O)cc(OC)c1OC
inactive: [1] 0.0343 | [2] 0.0156 | [3] 0.173 | [4] 0.0956

COc1ccc(CN2CCN(Cc3cc(OC)c(OC)c(OC)c3)CC2)cc1
inactive: [1] 0.174 | [2] 0.0733 | [3] 0.142 | [4] -0.0868

COc1cc(Cc2cnc(N)nc2N)cc(OC)c1OC
inactive: [1] 0.149 | [2] 0.184 | [3] 0.204 | [4] 0.321
active: [5] -0.215 | [6] -0.0762 | [7] -1.67 | [8] -2.59

COc1ccc(-c2coc3cc(OC)cc(O)c3c2=O)cc1
inactive: [1] 0.0141 | [2] 0.0676 | [3] 0.102 | [4] 0.184

COc1cc(CN2CCN(Cc3ccco3)CC2)cc(OC)c1
inactive: [1] -0.0146 | [2] 0.0935 | [3] 0.0118 | [4] 0.0977

CCCS(=O)(=O)Nc1ccc(F)c(C(=O)c2c[nH]c3ncc(-c4ccc(Cl)cc4)cc23)c1F
inactive: [9] 0.0151 | [10] 0.0756 | [11] -0.0936 | [12] 0.103 | [13] -0.131 | [14] 0.105 | [15] -0.159 | [16] 0.126 | [17] -0.177 | [18] 0.106 | [20] 0.0931
active: [19] -0.179

COc1c(Cl)c(C)c2c(c1Cl)OC(=O)c1c(C)c(Cl)c(O)c(Cl)c1O2
inactive: [1] 0.0361 | [2] 0.0285 | [3] 0.0998 | [4] 0.0885

CC1CN(S(=O)(=O)c2cccc3cnccc23)CCN1 (stereo not drawn)
inactive: [5] 0.246 | [6] 0.094 | [7] 0.214 | [8] 0.111

CN([C@@H](Cc1ccc(OS(=O)(=O)c2cccc3cnccc23)cc1)C(=O)N1CCN(c2ccccc2)CC1)S(=O)(=O)c1cccc2cnccc12
inactive: [21] 0.267 | [22] 0.00847 | [1] 0.23 | [2] -0.0263 | [5] 0.0748 | [6] 0.07 | [4] 0.0275 | [7] 0.166 | [8] -0.012 | [24] 0.00423
active: [3] -0.171 | [23] -0.315

COc1ccccc1NC1CC(C)N(C(=O)c2ccc(C)cc2)c2c(C)cccc21 (stereo not drawn)
inactive: [1] 0.107 | [2] 0.0693 | [3] 0.128 | [4] 0.111

CC(C)C[C@H](NC(=O)[C@H](CCC(=O)O)NC(=O)CNC(=O)c1ccc(/C=C/C(=O)O)cc1)C(N)=O
active: [21] -0.138
inactive: [22] 0.0951 | [1] -0.0717 | [2] 0.0592 | [3] -0.0597 | [4] 0.0308 | [23] -0.00491 | [24] -0.0971

Nc1ccc(C(=O)NCC(=O)O)cc1
inactive: [1] 0.0323 | [2] 0.126 | [3] 0.15 | [4] 0.151

CCCN(CCC)C(=O)C(CCC(=O)O)NC(=O)c1ccccc1 (stereo not drawn)
inactive: [1] 0.188 | [2] 0.0317 | [5] 0.129 | [6] 0.0785 | [3] 0.223 | [4] 0.0771 | [7] 0.121 | [8] 0.115

CC(=O)O[C@@H]1CC2C(C)(C)C(=O)CC[C@]2(C)C2CC[C@]3(C)C(=CC(=O)O[C@H]3c3ccoc3)[C@@]21C (stereo partly drawn)
inactive: [1] 0.0774 | [2] 0.142 | [3] 0.182 | [4] 0.164

CCCCC(=O)N(Cc1ccc(-c2ccccc2-c2nn[nH]n2)cc1)[C@H](C(=O)O)C(C)C
inactive: [9] 0.0298 | [10] -0.0095 | [11] 0.124 | [12] 0.0801 | [13] 0.0765 | [14] 0.054 | [15] 0.0694 | [16] 0.124 | [17] 0.00201 | [18] 0.078 | [19] 0.137 | [20] 0.104

COc1ccc(/C=C/C(=O)O)cc1OC
inactive: [1] -0.00585 | [2] -0.00138 | [3] 0.164 | [4] 0.0104

CC(C)N1C(=O)C(=Cc2cccs2)SC1=S
inactive: [1] 0.108 | [2] 0.0522 | [3] 0.148 | [4] 0.0877

O=C1CC[C@]23/C=C/C(=O)NCCCCNCCCNC(=O)/C=C/c4ccc(c2c4)O[C@@H]3C1
inactive: [1] 0.0958 | [2] 0.0883 | [3] 0.0986 | [4] 0.157
